Hit rate of the full screen: of about 5,500 compounds, about 2,000 (36%) were called active. Roughly 18% stayed inconclusive and do not appear here. Rule as the data show it: active = normalized growth mostly below about 0.91 (no sharp cut-off); inconclusive = no clear call, values can overlap the other calls; inactive = mostly above about 0.92. Some of the results follow.
Experiment: chemical genetic growth profiling, strain panel (AID 1159580);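 also: tested at 20 µM; growth read once vehicle control cultures reached saturation at 30 °C; 1 = growth at the plate median or of vehicle wells; lower values mean less growth of the strain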
Conditions: S. cerevisiae deletion strains, growth OD
[1] = locus YDL101C, strain DUN1, active compounds read low
[2] = locus YHR030C, strain SLT2, active compounds read low

Measured: normalized growth

C=CCC1C(=O)N(S(=O)(=O)c2ccc(Cl)cc2)N=C1CCC (stereo unspecified)
inactive: locus YAR019C, strain CDC15, active compounds read low 0.992 | locus YBL105C, strain PKC1, active compounds read low 0.994 | locus YBR135W, strain CKS1, active compounds read low 0.998 | locus YBR136W, strain MEC1, active compounds read low 0.987 | locus YBR160W, strain CDC28, active compounds read low 0.997 | locus YDL017W, strain CDC7, active compounds read low 0.996 | locus YDL028C, strain MPS1, active compounds read low 0.995 | [1] 0.991 | locus YDL108W, strain KIN28, active compounds read low 0.989 | locus YDL132W, strain cdc53, active compounds read low 0.994 | locus YDL214C, strain PRR2, active compounds read low 0.951 | locus YDR052C, strain DBF4, active compounds read low 0.999 | locus YDR054C, strain cdc34, active compounds read low 0.996 | locus YDR226W, strain ADK1, active compounds read low 0.996 | locus YDR477W, strain SNF1, active compounds read low 0.981 | locus YER123W, strain YCK3, active compounds read low 0.961 | locus YER133W, strain GLC7, active compounds read low 0.986 | locus YFL009W, strain cdc4, active compounds read low 0.993 | locus YFL029C, strain CAK1, active compounds read low 0.984 | locus YFR003C, strain YPI1, active compounds read low 0.996 | locus YFR019W, strain FAB1, active compounds read low 0.977 | locus YFR028C, strain CDC14, active compounds read low 0.991 | locus YGR040W, strain KSS1, active compounds read low 0.97 | locus YGR052W, strain FMP48, active compounds read low 1.06 | locus YGR092W, strain DBF2, active compounds read low 0.997 | [2] 1.05 | locus YHR079C, strain IRE1, active compounds read low 0.97 | locus YHR082C, strain KSP1, active compounds read low 1.01 | locus YHR205W, strain SCH9, active compounds read low 0.972 | locus YIL147C, strain SLN1, active compounds read low 0.992 | locus YJL095W, strain BCK1, active compounds read low 0.993 | locus YJL128C, strain PBS2, active compounds read low 0.943 | locus YJL157C, strain FAR1, active compounds read low 0.983 | locus YJR016C, strain ILV3, active compounds read low 0.994 | locus YJR066W, strain TOR1 (second series), active compounds read low 0.978 | locus YJR066W, strain TOR1, active compounds read low 0.986 | locus YKL048C, strain ELM1, active compounds read low 0.962 | locus YKL067W, strain YNK1, active compounds read low 0.964 | locus YKL101W, strain HSL1, active compounds read low 0.942 | locus YKL193C, strain SDS22, active compounds read low 0.995 | locus YKL203C, strain TOR2, active compounds read low 1.04 | locus YLR113W, strain HOG1, active compounds read low 0.887 | locus YLR133W, strain CKI1, active compounds read low 0.965 | locus YLR403W, strain SFP1, active compounds read low 1 | locus YML070W, strain DAK1, active compounds read low 0.963 | locus YMR001C, strain CDC5, active compounds read low 0.991 | locus YMR205C, strain PFK2 (second series), active compounds read low 0.966 | locus YMR277W, strain FCP1, active compounds read low 0.999 | locus YNL006W, strain LST8, active compounds read low 0.999 | locus YNL020C, strain ARK1, active compounds read low 0.962 | locus YNL161W, strain CBK1, active compounds read low 0.994 | locus YNL183C, strain NPR1, active compounds read low 0.98 | locus YNL207W, strain RIO2, active compounds read low 0.995 | locus YNL222W, strain SSU72, active compounds read low 0.994 | locus YNL307C, strain MCK1 (second series), active compounds read low 0.989 | locus YOL078W, strain AVO1, active compounds read low 0.995 | locus YOL136C, strain PFK27, active compounds read low 0.968 | locus YOR061W, strain CKA2, active compounds read low 0.97 | locus YOR119C, strain RIO1, active compounds read low 1.01 | locus YOR231W, strain MKK1, active compounds read low 0.968 | locus YOR329C, strain SCD5, active compounds read low 0.996 | locus YPL031C, strain PHO85, active compounds read low 0.953 | locus YPL153C, strain RAD53, active compounds read low 0.977 | locus YPL204W, strain HRR25, active compounds read low 0.998 | locus YPL209C, strain IPL1, active compounds read low 0.994 | locus YPL256C, strain CLN2, active compounds read low 0.916 | locus YPR025C, strain CCL1, active compounds read low 0.994 | locus YPR106W, strain ISR1, active compounds read low 0.988 | locus YPR111W, strain DBF20, active compounds read low 0.978 | strain NNK1, active compounds read low 0.982 | strain TSCII, active compounds read low 0.989

NC(=O)C1=C(O)C(=O)N(C2CCCCC2)C1
inactive: locus YAL013W, strain DEP1, active compounds read low 0.992 | locus YBR229C, strain ROT2, active compounds read low 1.01 | [1] 1.02 | locus YDR150W, strain NUM1, active compounds read low 1.03 | locus YEL061C, strain CIN8, active compounds read low 0.995 | locus YGR078C, strain PAC10, active compounds read low 1 | [2] 1.05 | locus YHR087W, strain rtc3, active compounds read low 0.99 | locus YJR043C, strain POL32, active compounds read low 1.02 | locus YJR075W, strain HOC1, active compounds read low 1.01 | locus YKL190W, strain CNB1, active compounds read low 1.01 | locus YLR039C, strain RIC1, active compounds read low 1.02 | locus YLR058C, strain SHM2 (second series), active compounds read low 1.01 | locus YLR085C, strain ARP6, active compounds read low 1.03 | locus YLR262C, strain YPT6, active compounds read low 1 | locus YML094W, strain GIM5, active compounds read low 1 | locus YMR219W, strain ESC1, active compounds read low 1.01 | locus YMR263W, strain SAP30, active compounds read low 1 | locus YNL153C, strain GIM3, active compounds read low 1.01 | locus YNL298W, strain CLA4 (second series), active compounds read low 1.02 | locus YNL322C, strain KRE1, active compounds read low 0.998 | locus YNR030W, strain Alg12, active compounds read low 1.03 | locus YPL055C, strain LGE1, active compounds read low 0.999 | locus YPL241C, strain CIN2, active compounds read low 0.974 | locus YPR135W, strain CTF4, active compounds read low 1.06
